Measurements as given in PubChem BioAssay AID504652 (National Center for Advancing Translational Sciences (NCATS), 2011).
Values joined by “and” are separate entries in the source; they are usually repeats but may differ in a detail not shown here. Equal values may be shown once. The campaign covered roughly 360,000 compounds. About 11,000 (3.1%) were called active. This is one part of a sample in which actives are shown more often than they occur. Rule as the data show it: active = activity change below about -30%; inactive = the rest. A structure can be active in one record and inactive in another.

target: D(1A) dopamine receptor (Homo sapiens) (UniProt P21728); test: Antagonist of Human D 1 Dopamine Receptor: qHTS; conditions: HEK293 TREx D1 cells, calcium flux, dopamine EC80; at 10 µM; stronger effect = lower value
Sequence (P21728 whole entry, looked up): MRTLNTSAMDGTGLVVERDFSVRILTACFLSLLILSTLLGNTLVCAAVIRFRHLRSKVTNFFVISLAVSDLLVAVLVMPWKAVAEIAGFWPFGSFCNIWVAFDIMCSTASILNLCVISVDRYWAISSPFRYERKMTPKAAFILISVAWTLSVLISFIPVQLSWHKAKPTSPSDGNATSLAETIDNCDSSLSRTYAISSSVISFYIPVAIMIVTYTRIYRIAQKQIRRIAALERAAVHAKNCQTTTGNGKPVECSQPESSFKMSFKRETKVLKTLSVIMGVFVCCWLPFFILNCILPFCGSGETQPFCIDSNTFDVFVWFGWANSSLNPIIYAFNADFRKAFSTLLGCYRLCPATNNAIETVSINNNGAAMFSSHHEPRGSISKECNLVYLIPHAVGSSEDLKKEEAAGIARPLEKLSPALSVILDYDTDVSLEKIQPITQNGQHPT
In short: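 Tetracycline-induced HEK293 Trex D1 cells, force-coupled to calcium, dye-loaded; compounds added and read 180 s, then EC80 dopamine added and calcium flux tracked kinetically another 180 s.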
% is scaled to controls: 0 for no effect and ±100 for the full control effect.

Row | Compound | activity change, negative = inhibition
1 | CC(=O)N1CCCc2cc(S(=O)(=O)N3CCC(C(=O)NCc4ccc(F)cc4)CC3)ccc21 | -2.54% (inactive)
2 | Cc1c(C(=O)N2CCCC2)oc2c1-c1nn(CC(=O)NCc3ccc(OC(C)C)cc3)cc1CC2 | -7.55% (inactive)
3 | CC1CC1C(=O)OCC(=O)c1c(N)n(C)c(=O)n(C)c1=O (stereo not given) | 5.53% (inactive)
4 | O=S(=O)(Nc1ccc2nc(-c3cccc(Cl)c3)oc2c1)c1ccccc1 | 2.59% (inactive)
5 | CCn1c(CSc2ncccn2)nnc1SCC(=O)N1c2ccccc2CC1C (stereo not given) | -3.34% (inactive)
6 | CN(C(=O)CN(CCO)CC(=O)N(C)C(C)(C)Cc1ccccc1)C(C)(C)Cc1ccccc1 | -97.3% (active)
7 | COc1cc(NC(=O)c2cc(C3CC3)nc3c2c(C)nn3-c2ccccc2)cc(OC)c1 | 0.344% (inactive)
8 | CC(=O)Nc1ccc(OC(=O)COc2ccc(Br)cc2)cc1 | -21.3% (inactive)
9 | O=C(NC1CCCCC1)c1ccc(Cn2c(SCc3ccccc3)nc3cccnc32)cc1 | -1.21% (inactive)
10 | O=C(Nc1ccc(OC(F)(F)F)cc1)C1CCCN(S(=O)(=O)c2ccc(Br)s2)C1 (stereo not given) | -19.1% (inactive)
11 | COc1ccc(N2C(=O)CSC23C(=O)N(Cc2cccc(F)c2)c2ccccc23)cc1Cl (stereo not given) | -0.577% (inactive)
12 | COc1ccc(CNC(=O)COc2ccccc2C(=O)c2cnn(-c3ccccc3)c2)cc1OC | -32.7% (active)
13 | CC(=O)N1CCCc2cc(S(=O)(=O)N3CCCC(C(=O)N4CCN(c5cccc(Cl)c5)CC4)C3)ccc21 (stereo not given) | -14.3% (inactive) and -32% (active)
14 | Cc1cc(C)cc(NC(=O)c2cnc3sc(N4CCCC4)nn3c2=O)c1 | -28.3% (inactive)
15 | Cc1ccc(S(=O)(=O)NCc2nc3nc(C)cc(C)n3n2)cc1 | -1.58% (inactive)
16 | Cc1ccc(-c2noc(CSc3nnc(-c4ccc(Cl)cc4)n3C)n2)cc1 | 0.344% (inactive)
17 | CCc1ccccc1NC(=O)CSc1nnc(-c2ccncc2)o1 | 7.4% (inactive)
18 | COc1ccc(OC)c(NC(=O)C2CCCN(S(=O)(=O)c3ccc4c(c3)CCCC(=O)N4)C2)c1 (stereo not given) | -38.1% (active)
19 | Cc1cccc(C(=O)Nc2ccc(-c3nc4ncccc4o3)cc2C)c1 | -4.33% (inactive)
20 | Cc1ccc(NC(=S)NCCc2ccc(Cl)cc2)c(C)c1 | 22.5% (inactive)
21 | Cc1nn(CC(=O)NCCc2ccccc2)c(=O)c2c1sc1ccccc12 | -1.1% (inactive)
22 | O=C(Nc1cccc([N+](=O)[O-])c1)Nn1cnnc1 | -44.2% (active)

Row | Compound | activity change, negative = inhibition
23 | Cc1ccccc1OCC(=O)NNC(=O)c1ccc(-n2cncn2)c([N+](=O)[O-])c1 | -67.1% (active)
24 | COc1cccc(NC(=O)C(=O)NCC(c2ccc3c(c2)OCO3)N2CCN(C)CC2)c1 (stereo not given) | 27.8% (inactive)
25 | CCC(=O)N1c2ccccc2CC1C(=O)N1CCN(c2ccccc2F)CC1 (stereo not given) | 10.1% (inactive)
26 | Cc1ccc(NS(=O)(=O)c2ccc(-c3coc(C)n3)cc2)c(C)c1 | -39.4% (active)
27 | Cn1cc(C(=O)c2ccc(Cl)cc2Cl)cc1C(=O)NN | -37.3% (active)
28 | CC(=O)N(OCc1ccc(OC(C)C)c(Cl)c1)C(C)=O | -4.21% (inactive)
29 | CC(=O)Nc1ccc(NC(=O)C2CCCN(S(=O)(=O)c3ccc(Cl)cc3)C2)cc1 (stereo not given) | -19.3% (inactive)
30 | CN(CC1CCCO1)S(=O)(=O)c1ccc(C(=O)Nc2ccc([N+](=O)[O-])cc2)cc1 (stereo not given) | -32.3% (active)
31 | O=C(NCCCN1CCOCC1)c1cc(-c2ccc(Cl)cc2)on1 | 7.89% (inactive)
32 | CC(C)(C)N1C(=O)[C@H]2[C@@H](c3ccc(Br)cc3)N3C(=O)N(c4cccc(Cl)c4)C(=O)[C@@]3(C)[C@H]2C1=O | -17.7% (inactive)
33 | CCOc1cc(NC(=S)NCCCOC)c(OCC)cc1NC(=O)c1ccco1 | -35.1% (active)
34 | COc1ccc(NC(=O)Nc2cccc(-c3noc(C)n3)c2)cc1 | 8.89% (inactive)
35 | COc1cc(OC)cc(-c2nc3nc(C)c(CCC(=O)Nc4ccccc4)c(C)n3n2)c1 | 2.44% (inactive)
36 | CCN(CC)S(=O)(=O)c1ccc(C(=O)N=c2sc3cccc(OC)c3n2C)cc1 | -7.05% (inactive)
37 | CCN(CC)C(=O)CC(c1ccc2c(c1)OCO2)c1c(OC)cc(OC)c2c(-c3ccccc3)cc(=O)oc12 (stereo not given) | -44.6% (active)
38 | O=C(O)C1CCCN1S(=O)(=O)c1ccc(Br)cc1 (stereo not given) | -19.4% (inactive)
39 | CC1Cc2ccccc2N1C(=O)CSc1nnc(-c2ccc(S(=O)(=O)N3CCCC3)cc2)n1C (stereo not given) | -5.59% (inactive)
40 | CCNC(=S)N(CCc1c(C)[nH]c2ccc(C)cc12)Cc1ccco1 | -10.7% (inactive)
41 | CC(C)(C)CC(=O)Nc1nnc(SCC(=O)NCc2cccs2)s1 | 3.61% (inactive)
42 | O=C(CS(=O)(=O)c1cccc2nsnc12)N1CCN(c2cccc(Cl)c2)CC1 | -13.7% (inactive)
43 | Cc1ccccc1NC(=O)Cn1c(=O)n(Cc2ccco2)c(=O)c2ccc(C(=O)NC3CCCC3)cc21 | -18.2% (inactive)
44 | CCOC(=O)c1cccc(NS(=O)(=O)c2c(C(=O)N3CCCCCC3)c(C)n(C)c2C)c1 | 14.9% (inactive)

Row | Compound | activity change, negative = inhibition
45 | Cc1cccc(-c2nc(SCC(=O)Nc3cc(C)on3)c3c(=O)n(C)c(=O)n(C)c3n2)c1 | -1.46% (inactive)
46 | CCOc1cc(C(=S)N2CCOCC2)ccc1OS(=O)(=O)c1ccc(Br)cc1 | -30.6% (active)
47 | COC(=O)CCc1sc(Nc2ccc(Br)cc2)nc1-c1ccc(OC)cc1 | -33.1% (active)
48 | COc1ccc(NC(=O)C2CCN(S(=O)(=O)c3ccc4[nH]c(=O)oc4c3)CC2)c(OC)c1 | 1.07% (inactive)
49 | COC(=O)c1c(C)[nH]c(C(=O)NCCc2ccc(S(N)(=O)=O)cc2)c1C | 2.29% (inactive)
50 | O=C(NCCCN1CCOCC1)c1ccc2c(c1)N(Cc1cccc(F)c1)C(=O)c1ccccc1S2 | -42.1% (active)
51 | COc1cccc(N=C2SC(C(=O)Nc3cccc(Cl)c3)CC(=O)N2C)c1 (stereo not given) | -65.2% (active)
52 | CCn1nc(C)cc1C(=O)N1CCCC(C(=O)c2cccc(OC)c2)C1 (stereo not given) | 0.174% (inactive)
53 | Cc1cccc(-n2c(SCC(N)=O)nc3c(oc4ccccc43)c2=O)c1 | -16.4% (inactive)
54 | COc1ccc(OC)c(S(=O)(=O)Nc2c(C)nn(C)c2C)c1 | 2.31% (inactive)
55 | COc1ccc(OCC(=O)OCCN(C)C)cc1 | -9.23% (inactive)
56 | COc1ccccc1C(=O)NCCC(=O)NC(C)CCc1ccccc1 (stereo not given) | -3.06% (inactive)
57 | O=C(Nc1ccc(Oc2ccccc2)cc1)C1CCN(S(=O)(=O)c2ccc(Cl)cc2)CC1 | -14.4% (inactive)
58 | COc1cccc(C2/C(=C(/O)c3ccc(F)cc3)C(=O)C(=O)N2CCN(C)C)c1 (stereo not given) | -3.01% (inactive)
59 | O=C(NCc1ccccc1)c1ccc(CNc2c(N3CCCC3)c(=O)c2=O)cc1 | -9.38% (inactive)
60 | COc1ccccc1C(=O)OCc1cc(=O)n2nc(-c3cccs3)sc2n1 | -28% (inactive)
61 | Cc1ccc(-c2nc(CS(=O)(=O)CC(=O)NCc3ccccc3Cl)c(C)o2)cc1 | 3.92% (inactive)
62 | CN1C(=O)c2[nH]nc(-c3ccc(F)cc3)c2C1c1ccccn1 (stereo not given) | -12.2% (inactive)
63 | Cc1cccc(-n2ccnc2SCC(=O)Nc2cc(C(F)(F)F)ccc2Cl)c1 | -5.92% (inactive)
64 | Cc1cccc(N2CCN(C(=O)CCSCc3ccccc3F)CC2)c1C | 10% (inactive)
65 | Cc1ccc(C)c(N2C(=O)N(Cc3c(F)cccc3Cl)c3ccccc3S2(=O)=O)c1 | -19.3% (inactive)
66 | COc1ccccc1CN1CCC(CNC(=O)c2cnn(-c3ccccc3Cl)c2C2CCN(C(=O)OC(C)(C)C)CC2)CC1 | -9.9% (inactive)

Row | Compound | activity change, negative = inhibition
67 | COc1ccccc1-n1c(C)nc2cc(C(=O)NCc3ccc4c(c3)OCO4)ccc21 | -36.2% (active)
68 | O=C(Nc1ccc(N2CCN(C(=O)c3cccs3)CC2)cc1)c1cccnc1Cl | 2.63% (inactive)
69 | Cn1c(C(=O)Nc2cccc(C(F)(F)F)c2)cc2c(=O)n3ccccc3nc21 | -9.44% (inactive)
70 | Cc1ccc2nc(COc3cccc(NC(=O)c4cccc(Cl)c4)c3)cc(=O)n2c1 | 3.14% (inactive)
71 | CC(=O)c1ccc(N2CCN(C3C(=O)c4ccccc4N3C(C)=O)CC2)cc1 (stereo not given) | 3.13% (inactive)
72 | COC(=O)c1cnn(-c2ccc(C(=O)Nc3ccc(OC(F)(F)F)cc3)cc2)c1N | -10.8% (inactive)
73 | C[C@@H](NC(=O)OC(C)(C)C)c1nnc(S(=O)(=O)Cc2ccccc2)o1 | -33% (active)
74 | Cn1nnnc1SCCCNCc1ccc(Cl)cc1 | -11.8% (inactive)
75 | COc1ccc(C(=O)NC(=S)Nc2ccc(N3CCCC3)cc2)cc1OC | -30.7% (active)
76 | CC(C)NC(=O)NC(=O)CSc1nnc(-c2ccccc2F)n1N | 2.73% (inactive)
77 | Cc1ccc(-c2nc(C#N)c(NCCCn3ccnc3)o2)cc1 | 5.54% (inactive)
78 | O=C(CSc1ncn[nH]1)Nc1ccnc2ccccc12 | -18.5% (inactive)
79 | CC(=O)Nc1cccc(NC(=O)CSc2cn(CC(=O)N3CCCC3)c3ccccc23)c1 | 12.2% (inactive)
80 | COc1cccc(CNC(=O)Cn2ncn3c(cc4ccccc43)c2=O)c1 | 2.91% (inactive)
81 | COc1cccc(-c2nc(S(=O)(=O)c3ccc(C)cc3)c(NCc3ccccc3)o2)c1 | 24.7% (inactive)
82 | COc1cc(CNCCSc2nnnn2C)ccc1OCc1ccc(Cl)cc1Cl | 0.753% (inactive)
83 | O=C(Nc1ccc(Br)cc1)c1cc2nc(-c3ccccc3)cc(-c3ccccc3)n2n1 | -10.1% (inactive)
84 | O=C(COC(=O)Cc1c[nH]c2ccccc12)NCCc1ccccc1 | -2.05% (inactive)
85 | Cc1ccc(Nc2nnc(SC(C)C(=O)NC3CC3)s2)cc1 (stereo not given) | -6.59% (inactive)
